Experimental findings from PubChem BioAssay (NCI) are described below.

This is part of a sample that, as a whole, favours compounds with a hit. Of some 83,000 tested, about 20% had one in any assay.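 Results are percent growth after 48 hours of single-concentration exposure. 100 means growth as in untreated cells, lower positive values show inhibition; negative values down to -100 show cell death.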 Unmarked numbers belong to inactive results. Activity calls are given as the source filed them. The calls were made as follows: active = growth percent below 10; inactive = the rest.

Test systems include HCT-15 colon; HT29 colon; SNB-75 CNS; SNB-19 CNS; U251 CNS; PC-3 prostate; SK-MEL-5 melanoma; UACC-62 melanoma; LOX IMVI melanoma; SK-MEL-28 melanoma.
Common to all, as to test: NCI-60 one-dose screen, 48 h (100 = growth as untreated, 0 = no growth, -100 = all killed)
Details in all cases: 10 µM unless noted

For `CN(C)CCCOc1ccc2c(c1)c(C(=O)C(=O)NCCO)cn2Cc1ccccc1`, the growth is 105% with HCT-15 colon; 107% in the assay with HT29 colon; 97.4% with SNB-75 CNS; 102% in the assay with SNB-19 CNS; 96.4% in the assay on U251 CNS; 105% in the assay on PC-3 prostate. Also, the growth was 99.8% in the assay on SK-MEL-5 melanoma, 100% in the assay on UACC-62 melanoma, 93% in the assay on LOX IMVI melanoma and 118% with SK-MEL-28 melanoma.
Turning to `O=[N+]([O-])CC(O)C(Cl)(Cl)Cl` (stereo not given), the growth is 102% with HCT-15 colon; 111% in the assay with HT29 colon; 81.1% with SNB-75 CNS; 106% in the assay with SNB-19 CNS; 99.1% with U251 CNS; 94.9% in the assay with PC-3 prostate. Moreover, the growth in the assay on SK-MEL-5 melanoma was 107%; with UACC-62 melanoma, 107%; in the assay on LOX IMVI melanoma, 99.8%; in the assay with SK-MEL-28 melanoma, 102%.
`O=C1NC(=O)C(=Cc2cn(CCCCCCn3c4ccccc4c(=O)c4ccccc43)c3ccccc23)C(=O)N1`: the growth with HCT-15 colon is 75.1%; in the assay with HT29 colon, 97.2%; with SNB-75 CNS, 94.5%; in the assay on SNB-19 CNS, 86%; in the assay on U251 CNS, 90.4%; in the assay on PC-3 prostate it was 84%. Further, the growth with SK-MEL-5 melanoma was 90.5%; in the assay on UACC-62 melanoma, 63.5%; in the assay with LOX IMVI melanoma it was 83.8%; in the assay with SK-MEL-28 melanoma, 102%.
As to `CCNc1nc(Cl)nc(NCC)n1`, the growth was 112% in the assay on HCT-15 colon; 107% with HT29 colon; 93.6% in the assay with SNB-75 CNS; 93% in the assay on SNB-19 CNS; 104% with U251 CNS; 89.9% in the assay on PC-3 prostate. In addition, the growth is 98.2% in the assay with SK-MEL-5 melanoma, 102% in the assay on UACC-62 melanoma, 97.9% in the assay with LOX IMVI melanoma and 115% in the assay with SK-MEL-28 melanoma.
Regarding `COc1cc2c(cc1OCCCCn1c(-c3cccs3)nc3ccccc31)N=C[C@@H]1CCCN1C2=O`, the growth was -11.9% (active) with HCT-15 colon; 2.34% (active) in the assay with HT29 colon; -65.4% (active) in the assay on SNB-75 CNS; 10.5% with SNB-19 CNS; -2.52% (active) in the assay on U251 CNS; -4.05% (active) with PC-3 prostate. Moreover, the growth in the assay with SK-MEL-5 melanoma is -80% (active); in the assay on UACC-62 melanoma, -91.1% (active); in the assay with LOX IMVI melanoma, -48.9% (active); in the assay on SK-MEL-28 melanoma it was -37.4% (active).
On to `COC(=O)[C@@H](C)C[C@H](Cc1ccccc1)NC(=O)c1nc([C@@H](C[C@H](C(C)C)N(C)C(=O)[C@@H](NC(=O)[C@H]2CCCCN2C)C(C)C)OC(C)=O)sc1C`, for which the growth in the assay on HCT-15 colon is 12.9%; in the assay on HT29 colon it was 4.71% (active); in the assay on SNB-75 CNS, 12.7%; with SNB-19 CNS it was 24.3%; with U251 CNS it was 14.6%; with PC-3 prostate, 28.9%. The growth in the assay with SK-MEL-5 melanoma was -39.2% (active); with UACC-62 melanoma it was 30.2%; in the assay with LOX IMVI melanoma, 12.4%; in the assay with SK-MEL-28 melanoma, 66.1%.
With `c1cnc2[nH]cc(-c3csc(-c4cn(CCCCN5CCOCC5)c5ccccc45)n3)c2c1`, the growth was 5.17% (active) in the assay on HCT-15 colon; -44.6% (active) in the assay with HT29 colon; 35.4% in the assay on SNB-75 CNS; 57.5% in the assay on SNB-19 CNS; 20% with U251 CNS; 25.9% in the assay on PC-3 prostate. Moreover, the growth was 51.2% in the assay on SK-MEL-5 melanoma, 68.9% in the assay with UACC-62 melanoma, 20.8% in the assay with LOX IMVI melanoma and -71.1% (active) in the assay on SK-MEL-28 melanoma.
Regarding `CCCCCCCCCCCCCC[P+](CCCCCC)(CCCCCC)CCCCCC`, the growth in the assay with HCT-15 colon is 7.54% (active); in the assay on HT29 colon, -58.2% (active); in the assay on SNB-75 CNS it was -31.4% (active); with SNB-19 CNS, 8.99% (active); with U251 CNS, -68.4% (active); in the assay with PC-3 prostate it was -78.1% (active). The growth in the assay with SK-MEL-5 melanoma is -100% (active); in the assay on UACC-62 melanoma it was -28.1% (active); with LOX IMVI melanoma it was -68.5% (active); with SK-MEL-28 melanoma, -97.8% (active).
With `CC(=O)O[C@H](C[C@H](C(C)C)N(C)C(=O)[C@@H](NC(=O)[C@H]1CCCCN1C)C(C)(C)C)c1nc(C(=O)N[C@@H](Cc2ccccc2)C[C@H](C)C(=O)O)cs1`, the growth was 5.59% (active) in the assay with HCT-15 colon; 1.32% (active) in the assay on HT29 colon; 17% with SNB-75 CNS; 23.4% with SNB-19 CNS; 11.1% in the assay with U251 CNS; 25.1% in the assay on PC-3 prostate. Besides, the growth is -50.6% (active) in the assay with SK-MEL-5 melanoma, 26.2% with UACC-62 melanoma, 14.3% with LOX IMVI melanoma and 52.6% in the assay on SK-MEL-28 melanoma.
For the compound `COc1cc2c(c(OC)c1OC)-c1ccc([O-])c(=O)cc1[C@@H](NC(C)=O)CC2.COc1cc2c(c(OC)c1OC)-c1ccc([O-])c(=O)cc1[C@@H](NC(C)=O)CC2.[Cu+2]`, the growth was 15.8% in the assay on HCT-15 colon; 9.61% (active) in the assay with HT29 colon; 50.1% with SNB-75 CNS; 25.2% in the assay with SNB-19 CNS; 22.3% with U251 CNS; 35.1% with PC-3 prostate. Moreover, the growth was 19.2% in the assay on SK-MEL-5 melanoma, 23.5% with UACC-62 melanoma, 36.3% with LOX IMVI melanoma and 48.5% in the assay on SK-MEL-28 melanoma.
Consider `COc1cccc(/C=C/[N+](=O)[O-])c1`, for which the growth with HCT-15 colon is -9.58% (active); in the assay with HT29 colon it was -48.6% (active); in the assay on SNB-75 CNS it was 68.1%; in the assay with SNB-19 CNS, 71.8%; in the assay with U251 CNS it was 54.4%; with PC-3 prostate it was 63.6%. Further, the growth with SK-MEL-5 melanoma is 80.6%; in the assay on UACC-62 melanoma, 92.6%; in the assay with LOX IMVI melanoma it was -80.6% (active); with SK-MEL-28 melanoma it was 50.2%.
Take `C[N+](C)(C)Cc1cc(Cl)ccc1O`: the growth in the assay with HCT-15 colon was 91.8%; with HT29 colon, 97.5%; in the assay with SNB-75 CNS, 99.3%; in the assay on SNB-19 CNS, 118%; with U251 CNS, 98.7%; in the assay on PC-3 prostate, 99.8%. The growth in the assay with SK-MEL-5 melanoma is 93.1%; in the assay on UACC-62 melanoma, 102%; in the assay with LOX IMVI melanoma it was 99%; in the assay with SK-MEL-28 melanoma it was 102%.
